Where “and” joins values, the source holds several entries; their conditions need not be identical. Equal values may be shown once. Records with an inconclusive call do not appear. Calls of active or inactive are those of the source.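 How the source made its calls, unless noted: active means normalized viability below 100% at a tested concentration; inactive means the rest.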
Experiments:
[1] = Wnt pathway potentiators raising nuclear beta-catenin – imaging, WNT3A-conditioned medium, mouse C2C12, NPC library, primary screen (AID 1117326; in the data active means nuclear beta-catenin stimulation mostly above about 4.2%, no sharp cut-off; inactive means mostly below about 10%); settings: stronger effect = higher value
[2] = stimulators of insulin release from INS-1E, primary screen, cell-based, 5 mM glucose, NPC library (AID 1117329;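 active means compound raises insulin release from rat beta cells at 5 mM glucose, no numeric limit stated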); settings: rat INS-1E insulin secretion, at 10 µM, stronger effect = higher value
[3] = growth inhibition of GSK3B-pretreated HCT116 cells – cell-based, CellTiter-Glo, 0.2 to 20 µM (AID 1117336;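 active means compounds lowering colon cancer cell viability after pretreatment blocking the GSK3B kinase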); settings: HCT116 viability after GSK3B inhibitor, at 20 µM, stronger effect = higher value
[4] = inhibition of endothelial tube formation, primary screen, imaging, VEGF stimulated, CD31 staining, tube area, NPC library (AID 1117340;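 active means compound that reduces growth-factor-driven endothelial tube area in a mixed cell culture, no cutoff stated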); settings: VEGF-stimulated ADSC/ECFC co-culture, at 10 µM, stronger effect = higher value
[5] = GLP1 release stimulators, primary, NCI-H716, NPC library (AID 1117341;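 active means compound raises GLP1 secretion from the human gut endocrine cells, with no numeric limit stated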); settings: NCI-H716 cells, at 10 µM, stronger effect = higher value
[6] = HCT116 colon cancer cell growth inhibition, primary screen, CellTiter-Glo luminescence, NPC library (AID 1117342;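 active means compounds that lower survival of HCT116 colon cancer cells in the luminescence readout, no numeric limit stated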); settings: at 20 µM (top of the series)
[7] = reduced SW480 viability measured with CellTiter-Glo, NPC library, primary (AID 1117343;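 active means compounds that lower viability of the colon cancer cells in the luminescence readout, with no numeric limit stated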); settings: CellTiter-Glo luminescence; at 20 µM (top of the series) unless noted
[8] = NPC library primary testing for decreased DLD-1 cell viability via CellTiter-Glo (AID 1117346;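 active means compounds that lower survival of DLD-1 colon cancer cells in the luminescence readout, no cutoff given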); settings: DLD-1 viability, CellTiter-Glo luminescence; at 20 µM (top of the series)
[9] = viability loss in pontine glioma line – cell-based, JHH-DIPG-1, MIPE4.0, CellTiter-Glo, qHTS, dose response (AID 1347062; cut-off not given, nearly all actives have AC50 up to about 27 µM;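 on AC50: cells exposed to compound for two days before readout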); settings: JHH-DIPG-1 viability, CellTiter-Glo ATP luminescence
[10] = viability loss in pontine glioma line – cell-based, SU-DIPG-IV, MIPE4.0, CellTiter-Glo, qHTS, dose response (AID 1347063; cut-off not given, nearly all actives have AC50 up to about 30 µM;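 further: compound exposure lasted 48 hours before the viability readout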); settings: CellTiter-Glo ATP luminescence
[11] = growth inhibition of DIPG cells – cell-based, MIPE4.0 library, CellTiter-Glo luminescence, qHTS (AID 1347066; cut-off not given, nearly all actives have AC50 up to about 30 µM;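 further: cells exposed to compound for 48 hours before readout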); settings: SU-DIPG-VI viability, CellTiter-Glo ATP luminescence
[12] = viability loss with induced miR-34 in A549 – imaging, A549 dox-inducible miR-34, nuclei and caspase counts, primary screen (AID 1347080;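 active means compounds whose cell count with miR-34 switched on is under 0.7 times the count with it off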); settings: A549 miR-34 inducible, Hoechst nuclei count, 48 h
[13] = MELAS cybrid and Rieske KO viability enhancers – cell-based, MELAS cybrids, Rieske KO mouse fibroblasts, CellTiter-Glo, primary screen (AID 1508586;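 active means mean z-score across replicates of 1.96 or higher in either the MELAS or the Rieske mutant cell line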;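 further: z relative to plate mean and SD of compound and empty wells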); settings: low glucose
[14] = viability loss in pontine glioma line – cell-based, SU-DIPG-XXV, MIPE5.0, CellTiter-Glo, qHTS, dose response (AID 1347065; cut-off not given, nearly all actives have AC50 up to about 26 µM;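 further: cells exposed to compound for 48 hours before ATP readout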); settings: CellTiter-Glo ATP luminescence
[15] = JHH-DIPG-1 glioma cell viability, MIPE5.0 library, CellTiter-Glo luminescence, qHTS (AID 1347067; cut-off not given, nearly all actives have AC50 up to about 26 µM;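 further: cells exposed to compound for 48 hours before readout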); settings: JHH-DIPG-1 glioma viability, CellTiter-Glo ATP luminescence
[16] = drug combination growth inhibition, ovarian cancer – cell-based, oncology-focused library, rucaparib conditional, profiling panel (AID 1508598); settings: patient-derived ovarian cancer cells, CellTiter-Glo viability, 144 h, stronger effect = lower value
[17] = growth inhibition of DIPG cells – cell-based, MIPE5.0 library, qHTS (AID 1347068; cut-off not given, nearly all actives have IC50 up to about 30 µM); settings: SU-DIPG-XXV viability
[18] = galactose survival enhancers in mitochondrial complex I cybrids – cell-based, galactose medium, ATP luminescence, primary screen (AID 1645843;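 active means z-score of at least 1.8 in each of two replicates, scored against plate mean and spread of sample wells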;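 further: positive z means more ATP and so rescue of galactose-driven cybrid death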); settings: complex I mutant cybrid cells, 72 h, stronger effect = higher value
[19] = P. berghei load reduction in hepatocytes – cell-based, HepG2, luciferase luminescence, HepG2 viability, primary screen (AID 624349; in the data active means parasite load remaining mostly below about 12%, no sharp cut-off; inactive means mostly above about 10%;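 further: 100% = mean of DMSO negative control wells on the same plate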); settings: P. berghei liver stage in HepG2, luciferase luminescence, concentration not given here; parasite load remaining: stronger effect = lower value; viability: measured here: HepG2 viability without parasites
[20] = blockers of cellular phospholipid synthesis – cell-based, LOPAC library, screen 4, primary screen (AID 1347384; call rule not given here); settings: animal cells, phospholipid biosynthesis inhibition screen; at 10 µM
[21] = stronger effect = lower value, cell number ratio, induced over uninduced
[22] = measured here: relative caspase fold change +Dox/-Dox
[23] = measured here: total cells with miR-34 induction, stronger effect = lower value
[24] = measured here: total cells without miR-34 induction
[25] = MELAS cybrid survival, CellTiter-Glo 48 h, stronger effect = higher value
[26] = Rieske KO mouse fibroblast survival, CellTiter-Glo 72 h
[27] = at 0.000305 µM, OCI-C5x cells, with rucaparib 10 µM, 100% = cells with rucaparib alone
[28] = at 0.000305 µM, OCI-C5x cells, without rucaparib
[29] = at 0.000305 µM, OCI-P5x cells, with rucaparib 20 µM, 100% = cells with rucaparib alone
[30] = at 0.000305 µM, OCI-P5x cells, without rucaparib
[31] = at 0.00122 µM, OCI-C5x cells, with rucaparib 10 µM, 100% = cells with rucaparib alone
[32] = at 0.00122 µM, OCI-C5x cells, without rucaparib
[33] = at 0.00122 µM, OCI-P5x cells, with rucaparib 20 µM, 100% = cells with rucaparib alone
[34] = at 0.00122 µM, OCI-P5x cells, without rucaparib
[35] = at 0.00488 µM, OCI-C5x cells, with rucaparib 10 µM, 100% = cells with rucaparib alone
[36] = at 0.00488 µM, OCI-C5x cells, without rucaparib
[37] = at 0.00488 µM, OCI-P5x cells, with rucaparib 20 µM, 100% = cells with rucaparib alone
[38] = at 0.00488 µM, OCI-P5x cells, without rucaparib
[39] = at 0.0195 µM, OCI-C5x cells, with rucaparib 10 µM, 100% = cells with rucaparib alone
[40] = at 0.0195 µM, OCI-C5x cells, without rucaparib
[41] = at 0.0195 µM, OCI-P5x cells, with rucaparib 20 µM, 100% = cells with rucaparib alone
[42] = at 0.0195 µM, OCI-P5x cells, without rucaparib
[43] = at 0.0781 µM, OCI-C5x cells, with rucaparib 10 µM, 100% = cells with rucaparib alone
[44] = at 0.0781 µM, OCI-C5x cells, without rucaparib
[45] = at 0.0781 µM, OCI-P5x cells, with rucaparib 20 µM, 100% = cells with rucaparib alone
[46] = at 0.0781 µM, OCI-P5x cells, without rucaparib
[47] = at 0.313 µM, OCI-C5x cells, with rucaparib 10 µM, 100% = cells with rucaparib alone
[48] = at 0.313 µM, OCI-C5x cells, without rucaparib
[49] = at 0.313 µM, OCI-P5x cells, with rucaparib 20 µM, 100% = cells with rucaparib alone
[50] = at 0.313 µM, OCI-P5x cells, without rucaparib
[51] = at 1.25 µM, OCI-C5x cells, with rucaparib 10 µM, 100% = cells with rucaparib alone
[52] = at 1.25 µM, OCI-C5x cells, without rucaparib
[53] = at 1.25 µM, OCI-P5x cells, with rucaparib 20 µM, 100% = cells with rucaparib alone
[54] = at 1.25 µM, OCI-P5x cells, without rucaparib
[55] = at 5 µM, OCI-C5x cells, with rucaparib 10 µM, 100% = cells with rucaparib alone
[56] = at 5 µM, OCI-C5x cells, without rucaparib
[57] = at 5 µM, OCI-P5x cells, with rucaparib 20 µM, 100% = cells with rucaparib alone
[58] = at 5 µM, OCI-P5x cells, without rucaparib

O=C(OC1C[C@H]2CC[C@@H](C1)[N+]21CCCC1)C(O)(c1ccccc1)c1ccccc1 (some centres not stated)
10400: cell count [12, 23]
10200: cell count [12, 24]
0.872: fold change [12, 22]
-2%: nuclear beta-catenin stimulation ([1]; stimulation, at 2 µM)
inactive: nuclear beta-catenin stimulation ([1]; at 10 µM) -1.3% | insulin secretion stimulation [2] 1.3% | viability decrease [3] -50.2% | tube area decrease [4] 10.7% | GLP1 secretion stimulation [5] -3.1% | inhibition of viability [6] 7.13% | viability decrease (inhibition) [7] -11.6% | viability decrease (inhibition) [8] -9.1% | outcome [9] | outcome [10] | outcome [11] | fold change [12, 21] 1.02 | z-score [13, 25] -0.39
0.689: z-score [13, 26]

COc1cc(Nc2c(C#N)cnc3cc(OCCCN4CCN(C)CC4)c(OC)cc23)c(Cl)cc1Cl
0.682: fold change [12, 22]
inactive: nuclear beta-catenin stimulation ([1]; at 10 µM) 17.6% | insulin secretion stimulation [2] 2.2% | tube area decrease [4] 1.5% | fold change [12, 21] 0.893 | viability [16, 27] 120% | viability [16, 28] 107% | viability [16, 31] 121% | viability [16, 32] 109% | viability [16, 35] 119% | viability [16, 36] 107% | viability [16, 37] 101% | viability [16, 38] 102% | viability [16, 39] 122% | viability [16, 40] 104% | viability [16, 42] 102% | viability [16, 43] 132% | viability [16, 44] 111% | viability [16, 46] 103% | viability [16, 47] 125% | viability [16, 48] 101% | viability [16, 51] 113% | viability [16, 52] 108%
1100: cell count [12, 24]
-0.399: z-score [13, 26]
-1%: nuclear beta-catenin stimulation ([1]; stimulation, at 2 µM)
active: viability decrease [3] 110% | GLP1 secretion stimulation [5] 47.9% | inhibition of viability [6] 113% | viability decrease (inhibition) [7] 132% | viability decrease (inhibition) [8] 102% | AC50 [9] 20.9 µM | AC50 [10] 20.9 µM | AC50 [14] 13.2 µM | AC50 [15] 11.8 µM | z-score [13, 25] 2.73 | viability [16, 29] 88.1% | viability [16, 30] 68.6% | viability [16, 33] 87.4% | viability [16, 34] 30.3% | viability [16, 41] 96.8% | viability [16, 45] 94.7% | viability [16, 49] 80.8% | viability [16, 50] 91% | viability [16, 53] 57.8% | viability [16, 54] 95.2% | viability [16, 55] 49.5% | viability [16, 56] 61.4% | viability [16, 57] 24.4% | viability [16, 58] 42%
986: cell count [12, 23]

CC(C)(C)C(=O)OCOP(=O)(COCCn1cnc2c(N)ncnc21)OCOC(=O)C(C)(C)C
5980 and 5100: cell count [12, 23]
inactive: insulin secretion stimulation [2] 3.5% | GLP1 secretion stimulation [5] 2.8% | outcome [17] | fold change [12, 21] 0.906 and 0.857 | z-score [13, 25] -0.539 and -0.165 | z-score [18] -0.625
0.795 and 0.351: z-score [13, 26]
6600 and 5960: cell count [12, 24]
active: nuclear beta-catenin stimulation ([1]; at 10 µM) 79.6% | viability decrease [3] 95.4% | tube area decrease [4] 100% | inhibition of viability [6] 73.3% | viability decrease (inhibition) [7] 95.4% | viability decrease (inhibition) [8] 78.5% | AC50 [10] 7.43 µM | AC50 [14] 20.9 µM | AC50 [11] 16.6 µM
72.7%: nuclear beta-catenin stimulation ([1]; stimulation, at 2 µM)
0.703 and 1.46: fold change [12, 22]

C#Cc1cccc(Nc2ncnc3cc(OCCOC)c(OCCOC)cc23)c1
1.12: fold change [12, 22]
4550: cell count [12, 23]
active: viability decrease [3] 72.1% | inhibition of viability [6] 59.4% | viability decrease (inhibition) [8] 83.4% | AC50 [9] 7.43 µM | AC50 [10] 7.43 µM | AC50 [14] 7.42 µM | viability [16, 30] 93.6% | viability [16, 34] 96.4% | viability [16, 42] 97.9% | viability [16, 46] 99% | viability [16, 50] 91.2% | viability [16, 51] 76% | viability [16, 52] 91.8% | viability [16, 54] 83% | viability [16, 55] 39.7% | viability [16, 56] 62.2% | viability [16, 57] 76.9% | viability [16, 58] 66.3%
inactive: parasite load remaining [19] 380% | nuclear beta-catenin stimulation ([1]; at 10 µM) 1.3% | insulin secretion stimulation [2] 1.8% | tube area decrease [4] -49.7% | GLP1 secretion stimulation [5] 1.7% | viability decrease (inhibition) [7] 34.2% | fold change [12, 21] 0.807 | viability [16, 27] 108% | viability [16, 28] 109% | viability [16, 29] 121% | viability [16, 31] 105% | viability [16, 32] 109% | viability [16, 33] 142% | viability [16, 35] 109% | viability [16, 36] 104% | viability [16, 37] 111% | viability [16, 38] 101% | viability [16, 39] 105% | viability [16, 40] 101% | viability [16, 41] 122% | viability [16, 43] 102% | viability [16, 44] 106% | viability [16, 45] 135% | viability [16, 47] 101% | viability [16, 48] 104% | viability [16, 49] 109% | viability [16, 53] 101% | z-score [18] 1.06
-0.8%: nuclear beta-catenin stimulation ([1]; stimulation, at 2 µM)
-0.563 and 2.07: z-score [13, 26]
168%: viability [19]
2.01 (active) and 0.197: z-score [13, 25]
5640: cell count [12, 24]

CCOC(=O)Nc1ccc(NCc2ccc(F)cc2)nc1N
inactive: nuclear beta-catenin stimulation ([1]; at 10 µM) 0.2% | insulin secretion stimulation [2] 1.9% | viability decrease [3] 5.6% | tube area decrease [4] -7.5% | GLP1 secretion stimulation [5] -1.1% | inhibition of viability [6] 18.8% | viability decrease (inhibition) [7] 1.7% | viability decrease (inhibition) [8] 8.6% | outcome [10] | outcome [11] | outcome [15] | fold change [12, 21] 1.05 and 0.965 | outcome [20] | z-score [13, 25] -0.196 | z-score [18] 1.55
-0.17: z-score [13, 26]
9760 and 8410: cell count [12, 24]
0.797 and 0.68: fold change [12, 22]
10200 and 8110: cell count [12, 23]
2.4%: nuclear beta-catenin stimulation ([1]; stimulation, at 2 µM)

Source: PubChem BioAssay
